Bioassay records (PubChem)
GRP78 ERSR act = induces the endoplasmic reticulum stress response in human glioma cells | U87-MG GRP78 promoter luciferase reporter, 16 h | Potency, µM, for inactives: at the highest dose activation, usual class: activators | actives 0.02% (n = 420,000) | AID 602332; also: potency is read from the fitted curve at half-maximal effect; series mostly up to about 76 µM; % of control where 0% means no effect; nearly all actives have a fitted effect of over 35% in size
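Stably transfected U87-MG human glioma cells carrying a GRP78-based luminescent sensor were seeded at 1000 cells/well, pin-dosed with compounds and incubated 16 h. Luciferase reagent was then added, and end-point luminescence was read after 10 min at room temperature.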
Vif-APOBEC3F blk = inhibitors of Vif-A3F interaction | actives 0.2% (n = 390,000) | HeLa A3F-eYFP + Vif (tagged APOBEC3F with the HIV-1 protein that degrades it), YFP fluorescence increase | Potency, µM (series often up to 46.1 µM), for the others: top-dose activity, negative = active; also: potency is read from the fitted curve at half-maximal effect; % of control where 0% means no effect; nearly all actives have a fitted effect of over 65% in size
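HeLa cells stably expressing Vif plus C-terminally eYFP-tagged A3F were seeded, incubated overnight at 37 deg C, dosed with compound, incubated overnight again at 37 deg C. Yellow fluorescence (Ex 488/Em 500-530) reported blocked Vif-mediated A3F-eYFP degradation.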
PINK1 modulator = PINK1 expression modulation | Potency, µM (highest dose often 76.6 µM), for the others: top-dose activation (PINK1 increase), hits mostly activators | actives 0.2% (n = 410,000) | PINK1 immunofluorescence, high-content cytometry, 24 h | AID 624263; active = well fitted activation curve with a large enough effect; inconclusive = small, poorly fitted or top-dose-only effect; cell line not stated here; also: potency is read from the fitted curve at half-maximal effect; % of control where 0% means no effect; nearly all actives have a fitted effect of over 65% in size
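Decision-based qHTS: stable cells, 24 h exposure to five compound concentrations, CCCP as control. Fixed cells stained for PINK1 plus nuclear, mitochondrial and cell markers, cytometer read.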
Akt phos inh = inhibitors of Akt phosphorylation; Neuro2A IGF-stimulated pAkt S473 HTRF, 20 min; hits give low values; AID 651550; actives 0.32% (n = 360,000); activity change, % for hits at 50 µM; in the data active = activity change below about -80%; inconclusive = mostly about -51% to -80%; also: % is scaled to controls: 0 for no effect and ±100 for the full control effect
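Single-point screen (50 µM final compound) in Neuro2A cells stimulated 20 min with 6 nM IGF at 37 deg C. After lysis, Ser473-phosphorylated Akt read by HTRF (ex 330 nm, em 615/665 nm) as the 665/615 ratio.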
Vif-A3G inh = inhibitors of Vif-APOBEC3G interaction; AID 602310; actives 0.076% (n = 410,000); HeLa A3G-eYFP + Vif (tagged APOBEC3G with the HIV-1 protein that degrades it), YFP fluorescence, overnight; Q9HC16; Potency, µM (doses to about 46.1 µM), for the others: at the highest dose activity, negative = active, most hits filed as inhibitors; also: potency is read from the fitted curve at half-maximal effect; % is scaled to controls: 0 for no effect and ±100 for the full control effect; nearly all actives have a fitted effect of over 60% in size
Target sequence (Q9HC16 whole entry, looked up): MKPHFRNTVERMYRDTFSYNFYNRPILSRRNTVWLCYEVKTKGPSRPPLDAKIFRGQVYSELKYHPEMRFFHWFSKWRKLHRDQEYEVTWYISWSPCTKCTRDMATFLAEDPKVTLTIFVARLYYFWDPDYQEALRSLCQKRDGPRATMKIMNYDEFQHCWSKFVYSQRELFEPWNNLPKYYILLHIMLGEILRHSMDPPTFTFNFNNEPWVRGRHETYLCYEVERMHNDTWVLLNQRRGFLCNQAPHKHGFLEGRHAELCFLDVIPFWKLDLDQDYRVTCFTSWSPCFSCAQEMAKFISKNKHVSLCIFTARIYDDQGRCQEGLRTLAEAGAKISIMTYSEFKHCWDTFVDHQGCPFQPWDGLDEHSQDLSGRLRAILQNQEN
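HeLa cells stably expressing Vif and C-terminally eYFP-tagged A3G, seeded overnight at 37 deg C, then exposed to compound by pintool overnight at 37 deg C. Rise in yellow fluorescence (Ex 488/Em 500-530, Acumen) marks blocked Vif-driven A3G degradation.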
LDHA block = LDHA (human) enzyme inhibition; actives 0.15% (n = 480,000); purified LDHA, NADH/diaphorase-resazurin fluorescence; hits give low values; activity change, % (values are at about 110 or 230 µM); in the data active = activity change below about -30%; inconclusive = mostly about -25% to -30%;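 also: plate controls were DMSO wells for no effect and wells without enzyme for full effect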
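Human LDH5 at 2 nM final in Tris HCl pH 7.4 with 0.06 mM NADH and 0.2 mM pyruvate, reacted 5 minutes at room temperature. Remaining NADH coupled via diaphorase/resazurin; resorufin fluorescence read at 0 and 20 minutes, normalized to enzyme-free and DMSO wells.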
An asterisk follows results filed as active; i = inactive; ? = inconclusive; . = no result given; [ ] = remark or other dose. Only some compounds are listed: those with a hit (about 0.74% of all), similar ones and a draw of the others. Unless noted, calls follow the shape of the dose curve; as a rule, active = well fitted curve in the direction sought with a large enough effect; inconclusive = small, poorly fitted or top-dose-only effect, or another doubt; inactive = no such curve, though single readings can be large; an effect the other way counts as inactive or inconclusive.

SMILES	GRP78 ERSR act	Vif-APOBEC3F blk	PINK1 modulator	Akt phos inh	Vif-A3G inh	LDHA block
CNC(=O)CCS(=O)(=O)Cc1coc(-c2ccc(C)cc2C)n1	.	.	.	.	.	1
Cc1ccc(-c2cnn(-c3cccc(C(F)(F)F)c3)c2N)cc1	4%	0%	?	i	1%	-8
CCOC(=O)c1noc2nc(C)n(CC(=O)Nc3cc(C)ccc3OC)c(=O)c12	.	.	.	.	.	-5
CCN(CC)c1ccc2nc3ccccc3[n+](CC)c2c1	-10%	-19%	4%	i	-3%	19
Cc1ccccc1NC(=O)/C=C/c1ccc([N+](=O)[O-])s1	-14%	10µM*	4%	i	6.3µM*	-3
CSc1nnc(C)c(/C=C/Nc2ccc(F)cc2)n1	-5%	-14%	3%	i	-20%	-1
CCOc1ccc(NC(=O)CSc2nc(-c3ccc(F)cc3)cc(C(F)(F)F)c2C#N)cc1	0%	-20%	-1%	.	4%	-15
CC(C)(C)c1ccc(C(=O)C[n+]2ccccc2Cl)cc1	1%	.	1%	.	3%	-52*
O=C1CN(c2nc(-c3ccccc3)c3ccccc3n2)CCN1	.	.	.	.	.	0
COC(=O)c1oc2ccccc2c1NC(=O)CN1CCCC1	0%	-4%	.	i	-3%	-5
CC1=C(C(=O)Nc2ccccc2)C(c2ccccc2Cl)N2C(=O)CSC2=N1 (stereo not drawn)	.	.	.	.	.	-2
CCSc1nnc(NC(=O)c2cc3c(s2)CCCC3)s1	4%	1%	?	-81%*	-1%	0
Cc1cc(C(F)(F)F)c2c(N)c(C(=O)Nc3cc(C)on3)sc2n1	5%	11µM*	22µM*	i	-16%	0
Fc1c(C(F)(F)F)nc2ccc(Br)cn12	.	.	.	.	.	9
CCN1CCN(C(=O)c2cc(-c3ccc(OC)cc3)nc3ccccc23)CC1	.	.	.	.	.	-2
CC(C)C(=O)NNC(=O)c1ccc(F)cc1	.	.	.	.	.	-4
Cc1ccc(CN2CCN(Cc3c[nH]c4ccccc34)CC2)cc1	.	.	.	.	.	7
Cc1cc(-n2c(=O)c3sccc3n(CC(=O)NC3CCCCC3)c2=O)ccc1F	.	.	.	.	.	3
COc1ccc(-c2cnc3c(NC=O)cc(-c4ccc(F)cc4)cn23)cc1OC	-4%	.	0%	i	?	-2
CN(C)c1ccc(C(=O)NNC(=O)c2ccc(F)cc2)cc1	.	.	.	.	.	7
CCN(Cc1ccc(C)cc1)Cc1cc(=O)oc2ccc(C)cc12	.	.	.	.	.	3
Cc1ccc(N=C2NC(=O)/C(=C/c3cccn3C)S2)cc1	2%	?	?	i	5µM*	-2
CCSc1nnc(NC(=O)c2ccccc2)s1	-4%	2%	0%	i	0%	-6
O=C(CSc1nc2ccccc2nc1SCC(=O)N1CCOCC1)N1CCOCC1	-3%	-12%	-1%	.	1%	-7
O=C(NCCOc1ccccc1)c1cc(C(=O)NCCOc2ccccc2)cc([N+](=O)[O-])c1	-1%	0%	2%	i	1%	-45*
SMILES	GRP78 ERSR act	Vif-APOBEC3F blk	PINK1 modulator	Akt phos inh	Vif-A3G inh	LDHA block
O=C(C1=C(O)C(=O)N(Cc2ccco2)C1c1cccnc1)c1cc2ccccc2o1 (stereo not drawn)	4%	2%	3%	-82%*	0%	8
O=C(OCc1ccccc1)N1CCC2CC1c1cc(N3CCCCC3)ccc12 (stereo not drawn)	4%	4%	0%	i	-1%	-4
CCN1CCN(CCOc2cccc(Cl)c2Cl)CC1	-4%	3%	-3%	i	0%	-36*
CCSc1nnc(NC(=O)c2ccc(Br)s2)s1	14%	-1%	6%[38.3 µM]	-81%*	2%	-8
COc1cccc(-c2nnc(SCC(=O)Nc3ccc4c(c3)OCCO4)n2Cc2ccco2)c1	-6%	-6%	-1%	-114%*	-6%	-4
CCOC(=O)CSc1nc2c(sc(=S)n2-c2ccc(CC)cc2)c(=O)[nH]1	40µM*	2%	0%	i	-20%	-2
Cc1ccc(NC(=O)c2ccc(NCCCN3CCC(C)CC3)c([N+](=O)[O-])c2)cc1F	-8%	10µM*	?	i	-26%	-13
Cc1ccc(C(O)CN2C3=NCCCN3c3ccccc32)cc1 (stereo not drawn)	-2%	-7%	.	i	-1%	-11
CC(C)(C)c1ccc(-c2cn(-c3ccc(Br)cc3)c3[n+]2CCCS3)cc1	-11%	1%	35µM*	i	-1%	-2
Nc1c(-c2ccc(Cl)cc2)cnn1-c1cccc(C(F)(F)F)c1	1%	-2%	6%	-113%*	1%	-9
CCOC(=O)Cc1csc(NC(=O)c2sc3nc4c(C)cc(C)cc4cc3c2N)n1	2%	25µM*	14%[38.3 µM]	i	?	-21
O=C(CSc1nc2ccccc2s1)Nc1cccc(C(F)(F)F)c1	.	.	.	.	.	-30*
CCCOC(=O)C1=C(C)Nc2nnnn2C1c1cc(Br)ccc1OCC (stereo not drawn)	.	.	.	.	.	-32*
CCC(=O)c1cn(CC(=O)NCc2ccco2)c2ccccc12	-4%	1%	-1%	i	0%	2
CCN(CC(=O)Nc1ccc2c(c1)OCCO2)CC(=O)Nc1ccccc1C(F)(F)F	-3%	-1%	0%	i	-3%	-46*
Cc1ccc(S(=O)(=O)NCC2CCC(C(=O)NCc3ccc4c(c3)OCO4)CC2)cc1 (stereo not drawn)	-4%	-15%	1%[38.3 µM]	i	0%	-3
CCc1ccccc1N(C)S(=O)(=O)c1ccc2[nH]cc(C(=O)O)c(=O)c2c1	-3%	2%	-1%	i	-4%	-42*
O=C(Nc1ccc(N2CCOCC2)nc1)c1ccc(Cl)cc1	1%	4%	4%	i	2%	6
O=[N+]([O-])c1cc(S(=O)(=O)Nc2cccc(C(F)(F)F)c2)ccc1-n1nnc2ccccc21	-4%	-9%	22µM*	i	-13%	-6
CC(Sc1nnc(N2CCCC2)n1-c1ccccc1Cl)c1nc2ccccc2c(=O)[nH]1 (stereo not drawn)	.	.	.	.	.	12
COc1ccc(-c2cnc3c(NC=O)cc(-c4ccccc4)cn23)cc1OC	-1%	.	2%	i	1.8µM*	-2
CC1CC(C)(C)N(C(=O)CN2C(=O)c3ccccc3C2=O)c2ccccc21 (stereo not drawn)	-2%	1%	.	i	1%	-6
N#Cc1ccccc1CSCCNC(=O)c1nccnc1N	.	.	.	.	.	7
COc1ccc(NS(=O)(=O)c2ccc(N)c(C(=O)O)c2)cc1	-4%	0%	2%	-115%*	0%	-1
O=S(=O)(c1ccccc1)n1ccc2ccccc21	-1%	-4%	-1%	i	-1%	-3
Cc1ccnc2nc(C(=O)Nc3ccc(N4CCOCC4)cc3)nn12	-2%	0%	1%	-103%*	-2%	2
O=C(c1cc2ccccc2oc1=O)N(Cc1ccccc1)Cc1ccc2c(c1)OCO2	-3%	1%	-6%	-124%*	-8%	-5
